High-throughput results deposited in PubChem BioAssay by several laboratories.
Only some compounds are listed: those with a hit (about 32% of all), similar ones and a draw of the others.
PostGolgi yeast – phenotypic screen on post-Golgi transport, primary screen. post-Golgi transport phenotypic cell assay. inhibition, % at 10 µM. hit rate 0.9% among 98,000. AID 739, 2007;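 further: yeast cells grown in 1536-well plates; yeast grown about 18 h at 30C before absorbance read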
CYP2C19 activ – human CYP2C19 activators, primary screen, biochemical, luminescence; Cytochrome P450 2C19 (Homo sapiens), P33261; recombinant CYP2C19, luciferin-H EGE luminescence; active compounds read high; 0 = fully inhibited enzyme, 1 = untreated enzyme; activation factor at 5 µM; 96,000 tested, under 10 active; AID 1025, 2008;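 active means activation factor of at least 2 at 5 µM in the primary screen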
CYP2C9 inhib – blockers of cytochrome P450 2C9 activity – biochemical, luminescence, ADME assay, primary screen; P11712; CYP2C9 Supersomes, luciferin-H conversion; inhibition, % at 5 µM; hit rate 20% among 96,000; AID 777, 2007;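 active means blocking of liver enzyme CYP2C9 beyond about 50% at 5 µM, limit read from the data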
Target sequence (P11712 whole entry, looked up): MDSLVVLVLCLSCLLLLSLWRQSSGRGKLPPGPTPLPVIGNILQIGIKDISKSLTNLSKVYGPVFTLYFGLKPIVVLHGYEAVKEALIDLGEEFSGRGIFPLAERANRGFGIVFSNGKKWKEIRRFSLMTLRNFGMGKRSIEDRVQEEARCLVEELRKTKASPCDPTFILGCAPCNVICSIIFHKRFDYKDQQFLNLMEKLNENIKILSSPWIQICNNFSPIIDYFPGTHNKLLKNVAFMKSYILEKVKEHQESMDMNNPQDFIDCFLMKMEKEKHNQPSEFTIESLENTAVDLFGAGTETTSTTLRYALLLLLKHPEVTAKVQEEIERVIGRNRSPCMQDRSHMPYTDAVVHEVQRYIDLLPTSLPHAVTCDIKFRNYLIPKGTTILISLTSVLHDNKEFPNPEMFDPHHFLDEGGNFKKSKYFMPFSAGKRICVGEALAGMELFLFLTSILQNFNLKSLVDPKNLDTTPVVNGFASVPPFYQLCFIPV
CYP2C19 inh – blockers of cytochrome P450 2C19 activity – biochemical, luminescence, ADME assay, primary screen; P33261; CYP2C19 Supersomes, luciferin-H EGE luminescence, 30 min; inhibition, % at 5 µM; hit rate 21% among 96,000;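 active means CYP2C19 inhibition above a set limit at 5 µM in the primary screen, cut at about 50% in these data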
CYP2C9 act – human CYP2C9 activators, primary screen, biochemical, luminescence. Cytochrome P450 2C9 (Homo sapiens), P11712. recombinant CYP2C9, luciferin-H conversion; active compounds read high; factor 1 = untreated enzyme, 0 = blocked. activation factor at 5 µM. hit rate 1.4% among 96,000;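 active means activation factor of 2 or more for CYP2C9 at a 5 µM dose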
PostGolgi ctrl – growth inhibition of yeast control strain, primary screen, counter-screen for post-Golgi transport modulator project; efflux-deficient yeast background strain, growth absorbance A615, 16 h; inhibition, % at 10 µM; hit rate 5% among 98,000
Each line names hits and unclear results; the compound was inactive in the other large screens. Unless noted, no stated cut-off is given here; in the data, active means inhibition above about 30%; inactive means the rest.

O=C(c1cc2ccccc2oc1=O)N(Cc1cccs1)C1CCS(=O)(=O)C1 (stereo unspecified)	none
COC(=O)NCC(C)OC(=O)Nc1cccc(Cl)c1 (stereo unspecified)	CYP2C19 inh 59
O=C(COC(=O)CCS(=O)(=O)c1ccc(Cl)cc1)Nc1ncc(Cl)cc1Cl	CYP2C19 inh 51
CCN1N=C(c2ccccc2)Cn2c1nc1ccccc12	CYP2C9 inhib 68.8, CYP2C19 inh 57.6, PostGolgi ctrl 30.4
CN(C)S(=O)(=O)Oc1ccsc1C(=O)Nc1cccc(Cl)c1Cl	CYP2C9 inhib 72, CYP2C19 inh 84, PostGolgi ctrl 32
O=C(Nc1ccccc1)N1CCN(c2ccc(C(F)(F)F)cn2)CC1	none
CCCCCN=C(C)c1c(O)c2ccccc2oc1=O	CYP2C9 inhib 78, CYP2C19 inh 88
CCOC(=O)C1=C(Cn2ccc(C(F)(F)F)n2)NC(=O)NC1c1ccc2c(c1)OCO2 (stereo unspecified)	CYP2C9 inhib 65, CYP2C19 inh 72
COc1ccc(/C=C(/NC(=O)c2ccccc2)C(=O)N/N=C/c2ccc3c(c2)OCO3)cc1OC	none
O=C(CCSc1ccccc1)NC1CCCC1	CYP2C19 inh 83
CCC(C)NC(=O)c1ccc(CSCc2cccc(F)c2)o1 (stereo unspecified)	none
Cc1nc2sc3c(c2c2nc(-c4ccco4)nn12)CCCC3	none
CCOC(=O)COc1ccc2c(c1)C(=O)CC(C)(C)O2	none
O=C(Nc1cccnc1)C1(c2ccccc2)CCCC1	CYP2C19 inh 52
COc1ccccc1CNC(=O)c1cccc(N(C)C)c1	CYP2C9 act 2.3
Cc1ccc(C(=O)NCCn2cc(SCC(=O)N3CCOCC3)c3ccccc32)cc1	none
O=C(Nc1ccc(Br)cc1)c1ccc(N2C(=O)C3CC=C(Cl)CC3C2=O)cc1 (stereo unspecified)	CYP2C9 inhib 74
O=C(O)CC1(c2ccccc2)C(=O)c2ccccc2C1=O	none (no result: PostGolgi yeast, PostGolgi ctrl)
O=c1c(N2CCOCC2)nsnc1N1CCOCC1	none
CCS(=O)(=O)c1ccc2c(c1)N(S(C)(=O)=O)CC(C(=O)NC1CC1)O2 (stereo unspecified)	none
COc1cc(C=O)cc(OC)c1OS(=O)(=O)c1ccc(NC(C)=O)cc1	CYP2C19 inh 91, CYP2C9 act 2.8
CCc1nnc(NC(=O)CSc2nccn2-c2cccc(C)c2C)s1	CYP2C9 inhib 53
CCc1nc2ccccc2c(NC(=O)CN2CCC(C)CC2)c1C	none
CCOc1ccccc1N1CCN(C(=O)c2c(C)noc2C)CC1	none
O=C(NNC(=S)Nc1cccc2ccccc12)c1cccc(Br)c1	CYP2C9 inhib 96.0, CYP2C19 inh 91.2
COc1cccc2cc(C(=O)NC(C)C3CCCO3)c(=O)oc12 (stereo unspecified)	none
CC(=O)c1c(C)[nH]c(C(=O)Nc2ccc(C)cn2)c1C	none
CCOc1cc(C2C(C#N)=C(N)Oc3n[nH]c(-c4ccccc4)c32)ccc1O (stereo unspecified)	CYP2C9 inhib 93.8, CYP2C19 inh 70.6
Cc1ccc(Cl)c(OCCCCN(C)Cc2ccccc2)c1	PostGolgi yeast 93.0, PostGolgi ctrl 33.8
O=C(CN1CCN(Cc2ccccc2)CC1)c1c[nH]c2ccccc12	none
Cc1cc(Nc2ccccc2N2CCOCC2)n2ncnc2n1	none (no result: PostGolgi yeast, PostGolgi ctrl)
Cc1ccc(C(=O)OCC(=O)Nc2ncc(Cl)cc2Cl)cc1NC(=O)c1ccco1	CYP2C9 inhib 69, CYP2C19 inh 92
CC(C)OC(=O)CSc1nnc(-c2ccc(Cl)cc2Cl)n1N	CYP2C9 inhib 59, CYP2C19 inh 65
Cc1ccc(NC(=O)CN2CC(C)SC2=NC2CCCCC2)cc1 (stereo unspecified)	CYP2C19 inh 82
O=C(c1cnc2n(c1=O)CCS2)N1CCN(C(c2ccccc2)c2ccc(Cl)cc2)CC1 (stereo unspecified)	CYP2C19 inh 62.3
CC(C)NC(=O)CSc1nc2ccccc2n1-c1ccccc1	none (no result: CYP2C19 activ, CYP2C9 inhib, CYP2C19 inh, CYP2C9 act)
Cc1cc(Cl)c(S(=O)(=O)Nc2ccc3c(c2)OCO3)cc1OCC(N)=O	CYP2C9 inhib 62, CYP2C19 inh 90
COc1ccc(C(=O)N2CCCc3ccccc32)cc1	none
CCOC(=O)c1c(N)sc(C(O)(C(F)(F)F)C(F)(F)F)c1-c1ccc(F)cc1	CYP2C9 inhib 75
O=C1c2ccccc2C(=O)N1CCCCSc1nnc(-c2ccc(OC(F)F)cc2)o1	none
Cc1ccc(S(=O)(=O)N2CCc3ccccc3C2CN2C(=O)c3ccccc3C2=O)cc1 (stereo unspecified)	CYP2C19 inh 71
Cc1ccc(NC(=O)CN(C)S(=O)(=O)c2cccs2)cc1F	CYP2C19 inh 68.6
COC(=O)c1ccc(Cn2nc(C)c(Br)c2C)cc1	CYP2C9 inhib 70, CYP2C19 inh 99
N#Cc1ccccc1NCc1ccccc1	PostGolgi ctrl 32
Cc1ccc(OCCN2CCN(C(=O)CCC(=O)Nc3nnc(C)s3)CC2)cc1	none (no result: CYP2C19 activ, CYP2C9 inhib, CYP2C19 inh, CYP2C9 act)
CCOC(=O)c1sc2nc(N3CCOCC3)c3c(c2c1N)CCCC3	none
C=C(C)COc1ccc(-c2[nH]ncc2-c2ccccc2)c(O)c1	PostGolgi yeast 45.1, CYP2C9 inhib 82.6, PostGolgi ctrl 61.9
COCC(C)n1c(-c2ccc3c(c2)NC(=O)CO3)csc1=Nc1ccc(OC(F)F)cc1 (stereo unspecified)	CYP2C9 inhib 69
CC(=O)COc1ncn(-c2ccccc2)n1	none
Cc1nn(Cc2ccccc2)c(Cl)c1C(=O)OCc1nnc(-c2ccc(Cl)cc2)o1	CYP2C9 inhib 61.6
O=C(CCCC(=O)N(CC(=O)NC1CCCC1)Cc1ccc(F)cc1)Nc1ccccn1	CYP2C9 inhib 52.2
C/C(=C\c1ccccc1)C(=O)Nc1cc(C)on1	none
COC(=O)c1cccc(NC(=O)/C=C/c2cccc([N+](=O)[O-])c2)c1	none
O=C(CCNc1ccccc1)c1ccc2c(c1)OCO2	CYP2C19 inh 63
CCOC(=O)C1CCN(C(c2cccs2)c2sc3nc(C)nn3c2O)CC1 (stereo unspecified)	CYP2C19 inh 65
CCOC(=O)c1nnc(-c2ccccc2)o1	none
O=C(Nc1cccnc1)c1ccc(Oc2ccccc2)cc1	CYP2C9 inhib 89
CC(C)OC(=O)CSc1nnc(-c2ccc(Cl)cc2)n1N	PostGolgi yeast 35
CCc1ccc(OCC(=O)N/N=C2\CC(=O)c3ccccc32)cc1	CYP2C19 inh 82.0
O=C(Nc1cnc2sccn2c1=O)c1ccc(Cl)cc1Cl	PostGolgi ctrl 32
Cc1ccccc1-n1nnnc1SC1CCOC1=O (stereo unspecified)	CYP2C19 inh 59, CYP2C9 act 2.2, PostGolgi ctrl 35
COc1ccc(CN(C)C(c2ccccc2)c2nnnn2-c2ccccc2C)c(OC)c1C (stereo unspecified)	CYP2C9 inhib 79.3, CYP2C19 inh 93.9
